# Results: publication PMC8384837, “Expanding the binding specificity for RNA recognition by a PUF domain”
# Key:
# Assay in all cases: yeast three-hybrid, YBZ-1, SC-Leu-His + 0.5 mM 3-AT, 4 days
# Settings in all cases: tags: N-Gal4 AD-HA kept; label: inside an RPR1-promoter hybrid RNA with tandem MS2 sites; ssRNA
# [1] = target: PUM1 PUF domain R3-SRG (Homo sapiens, UniProt Q14671 828-1176, C935S;Q939G)
# Summary of the method: (§1)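 Pumilio-1 PUF domain libraries, randomized (NNK) at the three base-contacting residues of each repeat, were co-expressed with matching RNA elements from a centromeric plasmid in strain YBZ-1 (LexA–MS2 coat fusion, HIS3 reporter). Transformants were plated on SC-Leu (input) and SC-Leu-His + 0.5 mM 3-AT (selection) for four days, and repeat regions were PCR-amplified and Illumina-sequenced. The interaction score is the log2 change in variant frequency from input to selection, with pseudocount 1 where absent.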
# [2] = target: PUM1 PUF domain R3-LCR (Homo sapiens, UniProt Q14671 828-1176, C935L;R936C;Q939R)
# Summary of the method: as §1
# [3] = target: PUM1 PUF domain R5-KNG (Homo sapiens, UniProt Q14671 828-1176, C1007K;R1008N;Q1011G)
# Summary of the method: as §1
# [4] = target: PUM1 PUF domain R5-KQG (Homo sapiens, UniProt Q14671 828-1176, C1007K;R1008Q;Q1011G)
# Summary of the method: as §1
# [5] = target: PUM1 PUF domain R7-KWH (Homo sapiens, UniProt Q14671 828-1176, S1079K;N1080W;E1083H)
# Summary of the method: as §1
# [6] = target: PUM1 PUF domain R3-RIK (Homo sapiens, UniProt Q14671 828-1176, C935R;R936I;Q939K)
# Summary of the method: as §1
# [7] = target: PUM1 PUF domain R3-RQL (Homo sapiens, UniProt Q14671 828-1176, C935R;R936Q;Q939L)
# Summary of the method: as §1
# [8] = target: T1, PUM1 PUF domain R6-VFT (Homo sapiens, UniProt Q14671 828-1176, N1043V;Y1044F;Q1047T)
# T1 sequence: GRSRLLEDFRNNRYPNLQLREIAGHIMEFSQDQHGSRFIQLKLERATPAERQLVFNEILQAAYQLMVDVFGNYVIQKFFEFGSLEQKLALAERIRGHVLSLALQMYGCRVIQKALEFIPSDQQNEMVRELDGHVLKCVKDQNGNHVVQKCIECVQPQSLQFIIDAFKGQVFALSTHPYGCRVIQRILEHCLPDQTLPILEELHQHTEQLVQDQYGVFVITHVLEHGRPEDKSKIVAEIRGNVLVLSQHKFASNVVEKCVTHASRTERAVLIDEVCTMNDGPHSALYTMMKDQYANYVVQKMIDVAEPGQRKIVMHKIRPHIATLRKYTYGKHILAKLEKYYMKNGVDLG
# Summary of the method: as §1
# [9] = target: PUM1 PUF domain R4-EFG (Homo sapiens, UniProt Q14671 828-1176, N971E;H972F;Q975G)
# Summary of the method: as §1
# [10] = target: PUM1 PUF domain R5-TQG (Homo sapiens, UniProt Q14671 828-1176, C1007T;R1008Q;Q1011G)
# Summary of the method: as §1
sequence,measurement,setting,value
GGCUAGAACUAGUGGAUCCCCCGGCGCCCGGCGGCUCGAGCCCGGGUAAGUGUAAGUAGUCUGCAUGCCGCCGGGCGCCAUGCCUGCAGGUCGACUCUAGAAAACAUG,binding signal,[1],2.65 log2 enrichment (interaction score)
same,binding signal,[2],3.54 log2 enrichment (interaction score)
GGCUAGAACUAGUGGAUCCCCCGGCGCCCGGCGGCUCGAGCCCGGGUAAGUGUCAAUAGUCUGCAUGCCGCCGGGCGCCAUGCCUGCAGGUCGACUCUAGAAAACAUG,binding signal,[3],2.59 log2 enrichment (interaction score)
same,binding signal,[4],3.41 log2 enrichment (interaction score)
GGCUAGAACUAGUGGAUCCCCCGGCGCCCGGCGGCUCGAGCCCGGGUAAGUCUAAAUAGUCUGCAUGCCGCCGGGCGCCAUGCCUGCAGGUCGACUCUAGAAAACAUG,binding signal,[5],5.07 log2 enrichment (interaction score)
GGCUAGAACUAGUGGAUCCCCCGGCGCCCGGCGGCUCGAGCCCGGGUAAGUGUUAAUAGUCUGCAUGCCGCCGGGCGCCAUGCCUGCAGGUCGACUCUAGAAAACAUG,binding signal,[3],4.33 log2 enrichment (interaction score)
GGCUAGAACUAGUGGAUCCCCCGGCGCCCGGCGGCUCGAGCCCGGGUAAGUGUAAUUAGUCUGCAUGCCGCCGGGCGCCAUGCCUGCAGGUCGACUCUAGAAAACAUG,binding signal,[6],2.73 log2 enrichment (interaction score)
same,binding signal,[7],3.54 log2 enrichment (interaction score)
same,binding signal,[2],1.28 log2 enrichment (interaction score)
GGCUAGAACUAGUGGAUCCCCCGGCGCCCGGCGGCUCGAGCCCGGGUAAGUGAAAAUAGUCUGCAUGCCGCCGGGCGCCAUGCCUGCAGGUCGACUCUAGAAAACAUG,binding signal,[8],6.61 log2 enrichment (interaction score)
GGCUAGAACUAGUGGAUCCCCCGGCGCCCGGCGGCUCGAGCCCGGGUAAGUGUAUAUAGUCUGCAUGCCGCCGGGCGCCAUGCCUGCAGGUCGACUCUAGAAAACAUG,binding signal,[9],1.18 log2 enrichment (interaction score)
GGCUAGAACUAGUGGAUCCCCCGGCGCCCGGCGGCUCGAGCCCGGGUAAGUAUAAAUAGUCUGCAUGCCGCCGGGCGCCAUGCCUGCAGGUCGACUCUAGAAAACAUG,binding signal,[5],2.68 log2 enrichment (interaction score)
GGCUAGAACUAGUGGAUCCCCCGGCGCCCGGCGGCUCGAGCCCGGGUAAGUGUAAAUAGUCUGCAUGCCGCCGGGCGCCAUGCCUGCAGGUCGACUCUAGAAAACAUG,binding signal,[1],4.45 log2 enrichment (interaction score)
same,binding signal,[8],2.21 log2 enrichment (interaction score)
same,binding signal,[10],0.76 log2 enrichment (interaction score)
same,binding signal,[9],3.99 log2 enrichment (interaction score)
GGCUAGAACUAGUGGAUCCCCCGGCGCCCGGCGGCUCGAGCCCGGGUAAGUGUGAAUAGUCUGCAUGCCGCCGGGCGCCAUGCCUGCAGGUCGACUCUAGAAAACAUG,binding signal,[10],2.63 log2 enrichment (interaction score)
